Where “and” joins values, the source holds several entries; their conditions need not be identical. Identical values can stand only once. Records with an inconclusive call do not appear. Calls of active or inactive are those of the source. Calls come from the whole dose curve; as a rule, active = well fitted curve in the direction sought with a large enough effect; inconclusive = small, poorly fitted or top-dose-only effect, or another doubt; inactive = no such curve, though single readings can be large; an effect the other way counts as inactive or inconclusive.
Key:
[1] = test system: MCC-26; test: qHTS assay to identify novel small-molecules to repurpose for Merkel cell carcinoma treatment (AID 1296009); settings: MCC and control cell lines, CellTiter-Glo viability, 72 h; series mostly up to 46 µM; note: nearly all actives have a fitted effect of over 60% in size
In short: (§1)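 Luminescence from CellTiter-Glo, read 10 min after addition at room temperature, reported viability following a 72 hr, 37 degree celsius treatment with NPC or MIPE compounds in titration; values normalized to plate controls.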

[2] = test system: MKL-1; test: as above; settings: MCC and control cell lines, CellTiter-Glo viability, 72 h; series mostly up to 46 µM
In short: as §1

[3] = test system: MKL-2; test: as above; settings: MCC and control cell lines, CellTiter-Glo viability, 72 h; series mostly up to 46 µM
In short: as §1

[4] = test system: UISO; test: as above; settings: MCC and control cell lines, CellTiter-Glo viability, 72 h; series mostly up to 46 µM
In short: as §1

[5] = test system: WaGa; test: as above; settings: MCC and control cell lines, CellTiter-Glo viability, 72 h; series mostly up to 46 µM
In short: as §1

[6] = test system: C33A; test: Primary qHTS to identify gynecologic anti-cancer compounds using libraries of approved drugs and bioactive compounds (AID 1345084); settings: Gynecologic cancer cell panel viability, ATPlite luminescence, 48 h; series mostly up to 57.5 µM; note: nearly all actives have a fitted effect of over 55% in size
In short: (§2)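 In this quantitative HTS, cell killing is estimated from loss of ATP-dependent luciferase light. Cells see five compound concentrations over a 48 h exposure.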

[7] = test system: CAOV3; test: as above; settings: Gynecologic cancer cell panel viability, ATPlite luminescence, 48 h; series mostly up to 57.5 µM
In short: as §2

[8] = test system: CASKI; test: as above; settings: Gynecologic cancer cell panel viability, ATPlite luminescence, 48 h; series mostly up to 57.5 µM
In short: as §2

[9] = test system: Es-2; test: as above; settings: Gynecologic cancer cell panel viability, ATPlite luminescence, 48 h; series mostly up to 57.5 µM
In short: as §2

[10] = test system: HeLa; test: as above; settings: Gynecologic cancer cell panel viability, ATPlite luminescence, 48 h; series mostly up to 57.5 µM
In short: as §2

[11] = test system: Hek293T; test: as above; settings: Gynecologic cancer cell panel viability, ATPlite luminescence, 48 h, control line for the selectivity index; series mostly up to 57.5 µM
In short: as §2

[12] = test system: JEG-3; test: as above; settings: Gynecologic cancer cell panel viability, ATPlite luminescence, 48 h; series mostly up to 57.5 µM
In short: as §2

[13] = test system: OV90; test: as above; settings: Gynecologic cancer cell panel viability, ATPlite luminescence, 48 h; series mostly up to 57.5 µM
In short: as §2

[14] = test system: PA-1; test: as above; settings: Gynecologic cancer cell panel viability, ATPlite luminescence, 48 h; series mostly up to 57.5 µM
In short: as §2

[15] = test system: SKOV3; test: as above; settings: Gynecologic cancer cell panel viability, ATPlite luminescence, 48 h; series mostly up to 57.5 µM
In short: as §2

[16] = test system: Tov-21-G; test: as above; settings: Gynecologic cancer cell panel viability, ATPlite luminescence, 48 h; series mostly up to 57.5 µM
In short: as §2

[17] = test system: Tov112D; test: as above; settings: Gynecologic cancer cell panel viability, ATPlite luminescence, 48 h; series mostly up to 57.5 µM
In short: as §2

[18] = Drug repurposing screens with cells derived from glioblastoma tumor samples (AID 1345199); settings: GBM patient neurospheres viability, ATP luminescence, 48 h; note: nearly all actives have a fitted effect of over 40% in size
In short: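 Primary testing used CD133+ neurospheres from four GBM patients, seven concentrations, 48 h exposure and ATP-based viability; confirmation added three slower-growing patient lines.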

[19] = at 20 µM (top of the series), tumour line C
[20] = at 21.2 µM (top of the series), tumour line B
[21] = at 21.2 µM (top of the series), tumour line D
[22] = at 45.9 µM (top of the series), tumour line B
[23] = at 45.9 µM (top of the series), tumour line D
[24] = at 46.1 µM (top of the series), tumour line C
% is set by controls: 0 for no effect and ±100 for the full control effect.

Cc1c(Nc2ncccc2C(=O)O)cccc1C(F)(F)F
inactive: Potency [1] | Potency [2] | Potency [3] | Potency [4] | Potency [5] | Potency [6] | Potency [7] | Potency [8] | Potency [9] | Potency [10] | Potency [11] | Potency [12] | Potency [13] | Potency [14] | Potency [15] | Potency [16] | Potency [17] | activity, negative = cell killing [18, 19] -8.1% | activity, negative = cell killing [18, 20] -18.2% | activity, negative = cell killing [18, 21] -22.5%

C[N+]1(C)[C@@H]2CC(OC(=O)[C@H](CO)c3ccccc3)C[C@H]1[C@@H]1O[C@@H]12 (stereo not given in full)
inactive: Potency [1] | Potency [2] | Potency [3] | Potency [4] | Potency [5] | Potency [6] | Potency [8] | Potency [9] | Potency [10] | Potency [11] | Potency [12] | Potency [13] | Potency [14] | Potency [15] | Potency [16] | Potency [17]

CN(C)[C@@H]1C(=O)C(C(=O)NCN2CCCC2)=C(O)[C@@]2(O)C(=O)C3=C(O)c4c(O)cccc4[C@@](C)(O)C3C[C@@H]12 (stereo not given in full)
inactive: Potency [1] | Potency [2] | Potency [3] | Potency [4] | Potency [5] | Potency [6] | Potency [8] | Potency [9] | Potency [10] | Potency [11] | Potency [12] | Potency [13] | Potency [14] | Potency [15] | Potency [16] | Potency [17] | activity, negative = cell killing [18, 19] -9.38% | activity, negative = cell killing [18, 20] -5.39% | activity, negative = cell killing [18, 21] 11.2% | activity, negative = cell killing ([18]; at 21.3 µM (top of the series), tumour line A) -7.96% | activity, negative = cell killing [18, 22] -10.2% | activity, negative = cell killing [18, 23] -31.8% | activity, negative = cell killing [18, 24] 27.9%

Cc1c(C(=O)O)c(O)cc2c1C(=O)c1c(O)c([C@@H]3O[C@H](CO)[C@@H](O)[C@H](O)[C@H]3O)c(O)c(O)c1C2=O
inactive: Potency [1] | Potency [2] | Potency [3] | Potency [4] | Potency [5] | Potency [6] | Potency [7] | Potency [8] | Potency [9] | Potency [10] | Potency [11] | Potency [12] | Potency [14] | Potency [15] | Potency [16] | Potency [17] | activity, negative = cell killing [18, 22] -25.2% | activity, negative = cell killing [18, 23] -27.3% | activity, negative = cell killing [18, 24] 21.4%

CCOC(=O)c1ccccc1O
inactive: Potency [1] | Potency [2] | Potency [3] | Potency [4] | Potency [5] | Potency [6] | Potency [7] | Potency [8] | Potency [9] | Potency [10] | Potency [11] | Potency [12] | Potency [13] | Potency [14] | Potency [15] | Potency [16] | Potency [17] | activity, negative = cell killing [18, 22] -4.37% and -22.2% | activity, negative = cell killing [18, 23] -0.79% and -11.1% | activity, negative = cell killing ([18]; at 46 µM (top of the series), tumour line A) -24.1% | activity, negative = cell killing [18, 24] -28.6% and -1.56%

COc1ccnc2c1CCCCC2S(=O)c1nc2ccccc2[nH]1 (stereo not given)
inactive: Potency [1] | Potency [2] | Potency [3] | Potency [4] | Potency [5] | Potency [6] | Potency [8] | Potency [9] | Potency [10] | Potency [11] | Potency [12] | Potency [13] | Potency [14] | Potency [15] | Potency [16] | Potency [17]
